# Measured values published in PubChem BioAssay.
# The source made the active and inactive calls. Unless noted, no rule for the calls is given here.
# Legend:
# [1] = system: Wnt5a (protein binding on small-molecule microarray); assay: Wnt5a binders on small-molecule microarray, primary screen, biophysical, 635/667 nm fluorescence (AID 1142); details: 635 nm fluorescence, higher = more signal;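 also: fluorescence read at 667 nm with signal to noise per printed feature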
# [2] = cell viability in Huh7 cells, primary screen, cytotoxicity control for HCV replication inhibitor project, CellTiter-Glo luminescence, basal, 48 h (AID 1143); details: Huh7 HCV replicon, higher = more signal, called active from +8 up or from −8 down;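 also: Huh7 hepatoma cells carrying a hepatitis C replication reporter with no stimulus; test concentration not given here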
# [3] = P. aeruginosa biofilm formation inhibitors, primary screen, PAO1 strain, BacTiter-Glo luminescence, LB-PBS (AID 1144); details: 12 h, higher = more signal
# [4] = CREB reporter modulators without forskolin, primary screen, cell-based, PC12, CRE-LacZ reporter, unstimulated (AID 1145); details: no forskolin, luminescence, 4.5 h, higher = more signal, called active from +8 up or from −8 down
# [5] = CREB reporter modulators under forskolin, primary screen, cell-based, PC12, CRE-LacZ reporter, forskolin-stimulated (AID 1146); details: luminescence, 4.5 h, higher = more signal, called active from +8 up or from −8 down;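 also: PC12 cells with 6xCRE LacZ reporter stimulated by forskolin 10 µM; beta-galactosidase reporter signal reflecting CREB driven transcription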
# [6] = target: Streptavidin (Streptomyces avidinii) (UniProt P22629); assay: streptavidin binders on small-molecule microarray, primary screen, artefact control for SMM compound annotation, biophysical, 635/667 nm fluorescence (AID 1147); details: streptavidin binding, higher = more signal;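 also: signal reflects streptavidin binding to arrayed compounds as a control protein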
# Chain of Streptavidin (Streptomyces avidinii) (P22629 whole entry, looked up): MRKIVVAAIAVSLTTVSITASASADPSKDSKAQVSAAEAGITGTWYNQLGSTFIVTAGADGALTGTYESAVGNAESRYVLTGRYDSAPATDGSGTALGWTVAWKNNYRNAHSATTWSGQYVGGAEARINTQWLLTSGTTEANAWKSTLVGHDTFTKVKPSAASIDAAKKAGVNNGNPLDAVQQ
# [7] = small-molecule binders of probe aInhba, primary screen, biochemical, small-molecule microarray, 635/667 nm fluorescence (AID 1148); details: higher = more signal;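 also: score merges 667nm spot fluorescence with signal-to-noise for antibody binding to printed compounds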
# Torsin-1A (Homo sapiens) [8] = target: Torsin-1A (Homo sapiens) (UniProt O14656); assay: torsin A binders from cell lysate, primary screen, small-molecule microarray, wild-type, 635/667 nm (AID 1149); details: COS7 hTOR1A-WT lysate, 635 nm fluorescence, higher = more signal
# Chain of Torsin-1A (Homo sapiens) (O14656 whole entry, looked up): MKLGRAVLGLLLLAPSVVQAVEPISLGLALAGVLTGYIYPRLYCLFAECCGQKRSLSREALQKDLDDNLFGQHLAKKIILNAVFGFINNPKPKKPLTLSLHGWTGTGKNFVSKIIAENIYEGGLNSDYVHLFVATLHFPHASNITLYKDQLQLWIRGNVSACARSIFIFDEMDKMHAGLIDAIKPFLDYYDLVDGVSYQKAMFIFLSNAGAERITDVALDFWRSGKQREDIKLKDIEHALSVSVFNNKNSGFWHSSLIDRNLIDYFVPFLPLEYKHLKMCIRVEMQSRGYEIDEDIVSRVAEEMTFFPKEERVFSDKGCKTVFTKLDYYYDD
# Torsin-1A (Homo sapiens) [9] = target: Torsin-1A (Homo sapiens) (UniProt O14656); assay: small-molecule binders of mutant TOR1A in lysate, primary screen, cell lysate, small-molecule microarray, COS7 lysate, 635/667 nm fluorescence (AID 1150); details: COS7 hTOR1A mutant lysate, 635 nm fluorescence, higher = more signal;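 also: score pools 667 nm emission and signal to noise measuring lysate protein binding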
# [10] = system: Sonic hedgehog protein (Shh); assay: small-molecule binders of Shh protein, primary screen, biochemical, small-molecule microarray, 635/667 nm fluorescence (AID 1151); details: small-molecule microarray binding, 635 nm fluorescence; higher = more signal;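 also: Shh protein binding to compounds spotted on small-molecule microarray slides; score combines spot fluorescence intensity with signal-to-noise across triplicate slides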
# [11] = E. coli DRC41 culture turbidity changes, primary screen, E. coli filamentation inducer project, strain DRC41, OD650, 48 h (AID 1152);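 also: E. coli MC1000 strain DRC41 lacking acrAB efflux pump and sulA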; details: E. coli DRC41 (acrAB sulA), higher = more signal, called active from +8 up or from −8 down
# [12] = small-molecule binders of probe aLefty1, primary screen, biochemical, small-molecule microarray, 635/667 nm fluorescence (AID 1153); details: higher = more signal;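 also: score merges spot fluorescence with signal-to-noise ratio from the scanned slide images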
# [13] = PSAC antagonists in infected red cells, primary screen, cell-based, P. falciparum Indochina, OD700, 1 h (AID 1154); details: P. falciparum Indochina infected RBC osmotic lysis, higher = more signal, called active from +8 up or from −8 down
# [14] = PSAC antagonists in infected red cells, primary screen, cell-based, P. falciparum Indochina, OD700, 2 h (AID 1155);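 also: lysis reports solute entry through the parasite surface anion channel PSAC; channel blockers reduce lysis of infected cells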; details: P. falciparum Indochina infected erythrocytes, osmotic lysis OD700; higher = more signal, called active from +8 up or from −8 down
# [15] = osmotic lysis modulators in infected erythrocytes, primary screen, PSAC antagonist project, cell-based, P. falciparum Indochina, OD700, 3 h (AID 1156); details: higher = more signal, called active from +8 up or from −8 down
# [16] = PSAC antagonists in infected red cells, primary screen, cell-based, P. falciparum Indochina, OD700, 18 h (AID 1157); details: P. falciparum Indochina infected erythrocytes, osmotic lysis OD700, 18 h; higher = more signal, called active from +8 up or from −8 down
# [17] = modulators of S6 phosphorylation in cells, primary screen, cell-based, A549, cytoblot, luminescence, serum-stimulated (AID 1158); details: A549 phospho-S6 cytoblot, 5 h, higher = more signal;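 also: serum-stimulated A549 lung adenocarcinoma cells; signal is phosphorylated S6 detected by cytoblot immunostaining with HRP secondary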
# [18] = target: NADPH oxidase 2 (Homo sapiens) (UniProt P04839); assay: NOX2-dependent H2O2 signal modulators, primary screen, NOX inhibitor project, cell-based, HEK293-NOX2, PMA-stimulated, Amplex Red fluorescence (AID 1159); details: 45 min, higher = more signal, called active from +8 up or from −8 down; also: test concentration not given here
# Chain of NADPH oxidase 2 (Homo sapiens) (P04839 whole entry, looked up): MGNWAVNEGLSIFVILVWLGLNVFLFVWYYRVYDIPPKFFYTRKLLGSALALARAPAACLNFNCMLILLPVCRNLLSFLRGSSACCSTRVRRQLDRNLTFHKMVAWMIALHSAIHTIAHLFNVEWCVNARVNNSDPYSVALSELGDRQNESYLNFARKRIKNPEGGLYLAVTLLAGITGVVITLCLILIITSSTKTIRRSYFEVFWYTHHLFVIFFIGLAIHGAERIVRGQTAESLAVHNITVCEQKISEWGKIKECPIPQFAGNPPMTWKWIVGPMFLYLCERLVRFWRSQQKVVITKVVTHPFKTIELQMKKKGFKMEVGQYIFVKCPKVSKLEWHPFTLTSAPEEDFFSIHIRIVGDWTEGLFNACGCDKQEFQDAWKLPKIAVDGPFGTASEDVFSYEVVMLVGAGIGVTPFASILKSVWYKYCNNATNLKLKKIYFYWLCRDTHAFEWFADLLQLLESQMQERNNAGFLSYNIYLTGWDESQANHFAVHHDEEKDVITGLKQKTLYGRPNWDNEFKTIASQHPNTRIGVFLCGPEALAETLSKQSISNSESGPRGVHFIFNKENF
# [19] = target: NADPH oxidase 4 (Homo sapiens) (UniProt Q9NPH5); assay: NOX4-dependent H2O2 signal modulators, primary screen, NOX inhibitor project, cell-based, HEK293-NOX4, tetracycline-induced, Amplex Red fluorescence (AID 1160); details: 45 min, higher = more signal, called active from +8 up or from −8 down
# Chain of NADPH oxidase 4 (Homo sapiens) (Q9NPH5 whole entry, looked up): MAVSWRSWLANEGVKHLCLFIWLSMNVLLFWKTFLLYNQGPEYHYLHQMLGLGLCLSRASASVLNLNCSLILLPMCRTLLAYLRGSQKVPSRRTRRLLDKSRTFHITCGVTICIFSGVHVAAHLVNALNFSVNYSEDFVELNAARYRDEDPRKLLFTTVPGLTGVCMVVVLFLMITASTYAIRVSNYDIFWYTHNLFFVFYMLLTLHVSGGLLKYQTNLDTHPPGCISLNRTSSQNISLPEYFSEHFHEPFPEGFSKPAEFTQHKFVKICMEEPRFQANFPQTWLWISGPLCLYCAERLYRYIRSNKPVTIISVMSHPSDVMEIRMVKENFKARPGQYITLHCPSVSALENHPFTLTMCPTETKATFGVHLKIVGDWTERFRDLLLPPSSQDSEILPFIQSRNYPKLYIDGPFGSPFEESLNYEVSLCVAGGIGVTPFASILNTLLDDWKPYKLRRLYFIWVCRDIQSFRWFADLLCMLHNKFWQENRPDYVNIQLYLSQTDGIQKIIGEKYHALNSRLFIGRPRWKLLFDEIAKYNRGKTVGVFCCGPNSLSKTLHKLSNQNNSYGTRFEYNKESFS
# [20] = target: NADPH oxidase 5 (Homo sapiens) (UniProt Q96PH1); assay: NOX5-dependent H2O2 signal modulators, primary screen, NOX inhibitor project, cell-based, HEK293-NOX5, Amplex Red fluorescence (AID 1161); details: HEK293-NOX5, ionomycin, 45 min, higher = more signal
# Chain of NADPH oxidase 5 (Homo sapiens) (Q96PH1 whole entry, looked up): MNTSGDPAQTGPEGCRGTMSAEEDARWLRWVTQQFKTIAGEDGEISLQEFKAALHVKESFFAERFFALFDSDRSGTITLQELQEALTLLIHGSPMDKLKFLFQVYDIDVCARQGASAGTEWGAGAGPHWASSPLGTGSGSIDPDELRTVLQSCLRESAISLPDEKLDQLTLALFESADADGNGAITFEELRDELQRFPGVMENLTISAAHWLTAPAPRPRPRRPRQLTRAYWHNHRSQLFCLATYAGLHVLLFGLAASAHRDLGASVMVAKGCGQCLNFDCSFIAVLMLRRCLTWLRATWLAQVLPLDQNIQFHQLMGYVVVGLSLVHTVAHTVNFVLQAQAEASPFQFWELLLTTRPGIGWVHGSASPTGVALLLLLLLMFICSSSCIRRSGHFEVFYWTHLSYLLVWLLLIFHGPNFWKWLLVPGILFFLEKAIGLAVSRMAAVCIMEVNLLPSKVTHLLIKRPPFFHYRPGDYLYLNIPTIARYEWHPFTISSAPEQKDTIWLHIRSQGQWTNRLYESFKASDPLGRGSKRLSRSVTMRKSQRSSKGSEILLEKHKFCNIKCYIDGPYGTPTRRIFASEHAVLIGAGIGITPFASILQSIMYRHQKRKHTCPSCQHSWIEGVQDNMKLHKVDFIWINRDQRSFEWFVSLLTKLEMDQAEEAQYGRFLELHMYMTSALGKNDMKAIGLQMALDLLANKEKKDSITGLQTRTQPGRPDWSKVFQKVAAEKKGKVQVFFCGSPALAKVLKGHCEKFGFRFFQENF
Structure (SMILES),composite z-score [1],z-score [2],z-score [3],z-score [4],z-score [5],composite z-score [6],composite z-score [7],composite z-score (Torsin-1A (Homo sapiens) [8]),composite z-score (Torsin-1A (Homo sapiens) [9]),composite z-score [10],z-score [11],composite z-score [12],z-score [13],z-score [14],z-score [15],z-score [16],z-score [17],z-score [18],z-score [19],z-score [20]
CCCC[C@@H]1C[C@H]1[C@@H](NC(=O)c1cccnc1)c1ccc(Cl)cc1,-0.769,-1.25 (inactive),-0.128 (inactive),-0.368 (inactive),0.834 (inactive),-1.44,-0.335,-1.57,-0.419,-1.35,-3.66 (inactive),-0.321,2.29 (inactive),1.51 (inactive),0.395 (inactive),1.03 (inactive),0.348,-0.56 (inactive),-1.3 (inactive),0.715
COCCCNC(=O)[C@@]1(Sc2ccc(C)cc2)CC(=O)N(Cc2ccccc2Cl)[C@@H]1c1ccc(CO)cc1,0.349,-4.58 (inactive),-0.915 (inactive),-0.374 (inactive),1.09 (inactive),0.584,-0.0331,0.607,0.582,2.02,0.864 (inactive),-0.0011,0.38 (inactive),-0.91 (inactive),0.712 (inactive),-1.83 (inactive),2.14,-2.58 (inactive),-1.22 (inactive),-2.91
COCCOC(=O)N1C(=O)[C@@]2(c3ccccc31)[C@H](C(N)=O)[C@H]1C(=O)O[C@H](c3ccccc3)[C@H](c3ccccc3)N1[C@@H]2c1ccc(O)cc1,0.169,-2.51 (inactive),-0.166 (inactive),-0.375 (inactive),0.06 (inactive),-0.432,-0.204,0.603,0.779,0.105,0.912 (inactive),-0.649,0.658 (inactive),-1.28 (inactive),-0.142 (inactive),-2.25 (inactive),2.74,-0.339 (inactive),-0.637 (inactive),-0.534
CCCCN1CC=CC23O[C@@H]4C=CCCOC(=O)C4[C@H]2C(=O)N(CCCCCO)[C@@H]3C1=O (stereo not given in full),-0.276,0.342 (inactive),-0.0153 (inactive),0.199 (inactive),0.794 (inactive),-0.525,-0.233,0.226,0.735,-0.198,0.4 (inactive),-0.363,1.47 (inactive),0.48 (inactive),2.26 (inactive),0.331 (inactive),-0.0028,1.28 (inactive),0.0393 (inactive),1.46
COCC(=C=CC[C@H](O)c1cccc(OCCO)c1)C[C@H](O)c1cc(Cl)cc(Cl)c1O,0.556,-0.465 (inactive),-0.494 (inactive),10 (active),0.32 (inactive),-0.128,0.0104,1.06,0.878,1.77,0.652 (inactive),0.0012,22.1 (active),5.78 (inactive),0.658 (inactive),1.21 (inactive),0.232,-0.707 (inactive),-0.429 (inactive),-1.25
Cc1ccc(S(=O)(=O)N2C[C@@H](C(=O)O)[C@H](Sc3ccccc3)C[C@H]2c2ccccc2)cc1,0.731,-0.763 (inactive),-0.103 (inactive),-0.667 (inactive),-0.356 (inactive),1.26,0.0403,0.301,0.714,-0.156,-1.37 (inactive),0.409,1.7 (inactive),0.932 (inactive),0.369 (inactive),0.806 (inactive),-0.33,1.63 (inactive),0.111 (inactive),1.73
CCOC(=O)C[C@H]1[C@H](OC(=O)c2ccc(-c3ccccc3)cc2)[C@@H](NC(=O)c2ccccc2)c2cc(OCCCO)ccc2N1C(=O)c1ccc2ccccc2n1,0.278,0.775 (inactive),0.577 (inactive),-0.882 (inactive),-0.127 (inactive),0.255,0.368,0.181,0.757,-0.0315,-0.734 (inactive),0.119,2.19 (inactive),-0.0981 (inactive),-0.735 (inactive),-0.11 (inactive),-0.488,0.0548 (inactive),1.41 (inactive),1.81
C=CC1c2cc(O)c(OC)cc2CCN1Cc1cccc(OC(F)(F)F)c1 (stereo not given),-0.415,-2.49 (inactive),0.0435 (inactive),-0.527 (inactive),1.28 (inactive),0.577,-0.152,-1.1,0.88,0.12,0.277 (inactive),0.123,5.32 (inactive),0.544 (inactive),0.2 (inactive),0.451 (inactive),-0.318,-4.69 (inactive),-2.9 (inactive),-4.4
